# Source: PubChem (Broad Institute)
# The list is not random: actives were taken first. Their share in the collection is about 0.54%.
# FadD28 FP inh – inhibitors of FadD28 bisubstrate probe binding, primary screen, biochemical, fluorescence polarization, single point; inhibition, % at 12.5 µM; Mycobacterium tuberculosis FadD28 fatty-acid-AMP ligase; 0.22% of 360,000 active; in the data active = inhibition above about 8.5%, passing the limit was not always enough
# BH1578 lux ind – inducers of Vibrio cholerae quorum light production without autoinducers, primary screen, BH1578 luxS cqsA deficient, single point. V. cholerae BH1578 lux reporter, luminescence, 6 h. activation, % at 18.7 µM. 0.16% of 350,000 active. AID 588436, 2011; in the data active = activation mostly above about 9.7%, no sharp cut-off
# TcdB GH inh – TcdB glycohydrolase inhibitors, primary screen, biochemical, single point, plate reader. Toxin B (Clostridioides difficile), P18177. TcdB glycohydrolase enzymatic assay. inhibition, % at 9.99 µM. 0.24% of 350,000 active. AID 652162, 2013; in the data active = inhibition above about 10%
# BioA inh – M. tuberculosis BioA enzyme inhibitors, primary screen, biochemical, plate reader, single point, HTS | inhibition, % at 9.99 µM | 7,8-diaminopelargonic acid synthase BioA (Mycobacterium tuberculosis) | 0.096% of 360,000 active | purified M. tuberculosis BioA enzyme; in the data active = inhibition above about 40%
# Active calls of the source: *; i = inactive; . = not tested or not shown; + = active, no number.
SMILES,FadD28 FP inh,BH1578 lux ind,TcdB GH inh,BioA inh
N=C1c2ccccc2CN1NC(=O)CC12CC3CC(CC(C3)C1)C2,22*,0,2,.
CCC(=O)Nc1nc(C)c(-c2csc(Nc3cccc(C(=O)O)c3)n2)s1,4,-1,.,.
CN(C(=O)COc1ccccc1)C1CCS(=O)(=O)C1 (configuration not stated),-1,0,-1,.
O=C(Nc1ccc(O)cc1)/C(=C\c1cccs1)NC(=O)c1ccccc1,-1,-1,19*,.
CC(=O)N(C)C[C@H]1Oc2ncc(C#CC(C)(C)O)cc2C(=O)N([C@H](C)CO)C[C@H]1C,.,.,0,0
Cc1ccc(C)n1-c1sccc1C(=O)O,21*,i,.,-4
CN(C)c1ccc(C(=O)OCC#CCSc2nnc(-c3cccc4ccccc34)o2)cc1,-1,i,14*,-1
COc1ccccc1OCC(=O)Nc1ccc(-c2nnc(-c3ccco3)o2)cc1,-1,0,12*,0
CC(C)CN1CCN(CC#Cc2ccccc2)CC1CCO (configuration not stated),-2,i,10*,.
C[C@@H]1CN([C@@H](C)CO)C(=O)c2cccc(NC(=O)CCCCCC(=O)Nc3ccccc3N)c2O[C@@H]1CN(C)S(C)(=O)=O,.,.,-1,.
COc1ccc(C(=O)N/N=C/c2c[nH]c3ccccc23)cc1,0,-1,-1,0
COc1cc2c(cc1N)-c1ccc(N)cc1C2=O,-3,i,20*,-1
O=C(CC(c1ccccc1)c1ccccc1)Nc1ccc(O)cc1,-1,0,13*,-2
Cc1ccc(F)c(NC(=O)/C(C#N)=C(\O)c2ccc(C(C)(C)C)cc2)c1,29*,0,-2,.
Cn1c(C(=O)NC2CCCCCC2)cc2c(=O)n(C)c3ccccc3c21,-4,1,1,-3
CCNC(=O)[C@H]1[C@H](CO)[C@H]2Cn3c(ccc(-c4ccccc4)c3=O)[C@H]2N1CC,.,.,14*,1
CCNC(=O)[C@@H]1[C@@H](CO)[C@@H]2Cn3c(ccc(-c4ccc(F)cc4)c3=O)[C@@H]2N1Cc1cc(F)ccc1F,.,.,0,6
Cc1cc(NC(=O)CSC2=Nc3ccccc3C3=NC(Cc4ccccc4)C(=O)N23)n[nH]1 (configuration not stated),-1,26*,.,2
NC(=O)C1(Nc2ccc(-c3ccc(Br)cc3)cc2)CCCC1,-3,i,11*,.
COc1cccc(CN(C)C[C@@H]2OCc3ccccc3-c3c(n(C)c4ccccc34)C(=O)N([C@H](C)CO)C[C@@H]2C)c1,.,.,0,.
CS/C(=N\S(=O)(=O)c1ccc(N)cc1)NS(=O)(=O)c1cccs1,30*,-1,.,4
Cc1cc(C)cc(N=C2NC(=O)CS2)c1,-3,0,13*,1
COc1ccc(OCc2cc(-c3ccc(Cl)cc3)no2)cc1,-3,i,19*,0
COc1ccc(-n2nnnc2SCC(=O)c2ccc(O)c(O)c2)cc1,12*,i,.,-1
Cc1ccc(C(=O)NCCn2cc(SCC(=O)Nc3cc(C)on3)c3ccccc32)cc1,0,0,15*,-1
SMILES,FadD28 FP inh,BH1578 lux ind,TcdB GH inh,BioA inh
CCCCCCCCCCCCCCCCCCNc1ccn(C2OC(COP(=O)(O)OCC3OC(n4cc(F)c(=O)[nH]c4=O)CC3O)C(O)C2O)c(=O)n1 (configuration not stated),53*,0,1,.
Cc1ccc(S(=O)(=O)N[C@@H]2CC[C@@H](CC(=O)NCc3ccccc3F)O[C@H]2CO)cc1,.,.,-1,4
COc1cc(/C=N/n2nnnc2N)ccc1OC(C)=O,0,240*,0,0
CC(=O)N1[C@@H](CO)[C@@H](c2ccccc2)C12CN(C(=O)c1ccccn1)C2,.,.,0,.
COc1ccc(S(=O)(=O)/N=C2/NC(=O)/C(=C/c3ccco3)S2)cc1,20*,0,-1,.
CO[C@H]1CN(C)C(=O)c2cc(NC(=O)NC3CCCC3)ccc2OC[C@@H](C)N(C)C[C@@H]1C,.,.,0,.
CC(C)Sc1nnc(NC(=O)c2ccco2)s1,-4,i,22*,-2
O=C(O)c1ccccc1N/N=C\c1ccnc2ccccc12,11*,i,.,.
CCCNC(=O)N1CC[C@@H]2[C@@H](CO)N(C)c3ccc(-c4ccc(F)cc4)cc3[C@@H]21,.,.,12*,11
COc1ccccc1S(=O)(=O)N[C@@H]1C=C[C@@H](CC(=O)NCc2cc(F)cc(F)c2)O[C@H]1CO,.,.,1,-3
CC(C)NC(=O)N1CC(=O)N2[C@H](CO)[C@@H](c3ccc(/C=C/c4ccccc4)cc3)[C@H]2C1,.,.,1,.
COc1cccc(-n2ccnc2SCC(=O)NCc2ccccc2)c1,-1,25*,.,0
CCC(=O)N1CC[C@@H]2[C@H]1c1cc(-c3ccc(F)cc3)ccc1N(C)[C@H]2CO,.,.,9,.
O=C(CS(=O)(=O)c1c[nH]c2ccccc12)Nc1ccc(F)cc1,0,0,0,0
Cc1ccccc1Nc1n[nH]c(=S)s1,-1,i,2,-2
Cc1nc2ccccc2c(=O)n1NC(=O)c1ccc(Cl)c(Cl)c1,1,328*,0,-1
CCc1ccc(NC(=O)/C(C#N)=C\c2ccc(OC)c(C(=O)O)c2)cc1,-1,i,-1,.
CCN(CC)CCNC(=O)c1c(O)c2cccc3c2n(c1=O)CCC3,-1,i,.,0
C[C@H](CO)N1C[C@H](C)[C@H](CN(C)S(=O)(=O)c2cccc(F)c2)Oc2ncc(C#CC3CC3)cc2C1=O,.,.,1,0
CC(C)(Oc1ccc(Cl)cc1)C(=O)NC1CC1,2,-1,11*,0
CCCNC(=O)N1CC[C@@H]2[C@H]1c1cc(-c3ccccc3)ccc1N(C)[C@H]2CO,.,.,12*,.
O=C(C[C@@H]1C[C@H]2c3cc(NC(=O)CC4CC4)ccc3O[C@H]2[C@H](CO)O1)NCc1cccc(F)c1,.,.,-8,2
O=C(NC1CC1)c1cccc(Nc2ccc(-c3ccc4c(c3)OCCO4)nn2)c1,-2,-1,.,-2
O=c1c2oc3nc4c(cc3c2ncn1CCCc1ccccc1)CCCC4,-2,-2,11*,.
Cc1ccc(S(=O)(=O)Nc2cccnc2Oc2ccc(Cl)cc2)cc1,-2,i,14*,.
NCC[C@H]1CC[C@H](NC(=O)c2ccccc2F)[C@@H](CO)O1,.,.,0,1
CC(/C=C1\SC(=S)N(NS(=O)(=O)c2ccc(C)cc2)C1=O)=C\c1ccccc1,11*,0,0,-2
Cc1cc(NS(=O)(=O)c2ccc(Nc3nc(-c4sc(N)nc4C)cs3)cc2)no1,55*,i,.,6
C[C@@H]1CN([C@H](C)CO)C(=O)c2cc(NS(=O)(=O)c3ccccc3)ccc2O[C@@H](C)CCCCO[C@@H]1CN(C)S(=O)(=O)c1ccccc1,.,.,0,-1
